Bioassay records from PubChem BioAssay.
Mtb FBA inh: Mtb fructose-bisphosphate aldolase inhibition; P9WQA3; purified M. tuberculosis FBA, fluorescence read-out; inhibition, % at 1 µM; 360,000 tested, 2.3% active; in the data active = inhibition above about 27%;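 note: 0% = vehicle and 100% = reference inhibitor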
Mtb betalactam: beta-lactam sensitization of Mtb H37Rv | AID 434955 | inhibition, % at 25 µM | M. tuberculosis H37Rv growth with meropenem, percent inhibition | 330,000 tested, 0.27% active; call rule not given here;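 note: growth measured after seven days incubation then overnight dye step; 0% = bacteria only wells and 100% = bacteria with antibiotic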
GDH-TPI counter: inhibits GDH-TPI coupling enzymes, artifact for Mtb FBA screen. GDH-TPI coupled enzyme counterscreen, NADH absorbance. inhibition, % at 4.8 µM. 360,000 tested, 1.2% active; in the data active = inhibition above about 30%;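 note: 0% = DMSO wells and 100% = wells lacking the enzyme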
Rv3671c protease: inhibits the M. tuberculosis serine protease Rv3671c; inhibition, % at 5.96 µM; 320,000 tested, 0.048% active; in the data active = inhibition above about 38%;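 note: extracellular domain of Rv3671c used as enzyme; 0% = enzyme with DMSO and 100% = no enzyme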
Target sequence (P9WHR9 whole entry, looked up, the tested form may be a part): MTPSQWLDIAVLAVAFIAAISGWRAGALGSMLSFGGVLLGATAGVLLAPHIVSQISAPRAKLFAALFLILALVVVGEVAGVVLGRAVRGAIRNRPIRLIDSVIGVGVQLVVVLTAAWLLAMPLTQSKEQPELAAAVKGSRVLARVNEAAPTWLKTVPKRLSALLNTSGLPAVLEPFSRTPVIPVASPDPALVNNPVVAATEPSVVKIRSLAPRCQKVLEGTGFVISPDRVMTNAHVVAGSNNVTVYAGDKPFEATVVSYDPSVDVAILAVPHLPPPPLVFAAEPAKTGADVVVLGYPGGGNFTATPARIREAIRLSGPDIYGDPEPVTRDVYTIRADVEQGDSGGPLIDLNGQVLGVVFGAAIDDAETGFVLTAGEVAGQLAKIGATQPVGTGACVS
RecA intein inh: blocks M. tuberculosis RecA intein splicing. P9WHJ3. cell-free RecA intein splicing, fluorescence. inhibition, % (no concentration beside the values). 290,000 tested, 0.75% active. AID 2221; in the data active = inhibition above about 30%; inconclusive = no clear call, values can overlap the other calls;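 note: 0% = vehicle wells and 100% = reference inhibitor control wells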
Mtb UGM inh: Mtb UDP-galactopyranose mutase inhibition; purified UGM, fluorescence polarization probe displacement; inhibition, % at 10 µM; 320,000 tested, 0.06% active; AID 504406; in the data active = inhibition above about 10%, passing the limit was not always enough; inconclusive = no clear call, values can overlap the other calls
An asterisk follows results filed as active; u = inconclusive; x = no result given; + = active, no number. This is a sample that favours compounds with a hit; in the whole collection about 4% have one here.

SMILES	Mtb FBA inh	Mtb betalactam	GDH-TPI counter	Rv3671c protease	RecA intein inh	Mtb UGM inh
CCOC(=O)N1CCN(C(=O)c2cc3c(s2)-c2c(C)cccc2OC3)CC1	143*	-2	21	-3	-18	2
O=C(c1ccco1)N1CCN(Cc2cc(=O)oc3cc(O)ccc23)CC1	+	-4	26	4	x	-2
COc1ccc(C(=O)N/C(=C\c2cn(C)c3ccccc23)C(=O)NCCN2CCOCC2)cc1OC	3	-1	44*	-2	0	0
COc1ccc(-c2cn3cccnc3n2)cc1Br	+	6	13	-2	-3	1
O=C(N/N=C/c1ccc[nH]1)c1sc2ccccc2c1Cl	-4	96	38*	-2	3	2
Clc1cccc(-c2nc3c4ccccc4ccn3c2CC2CCCCC2)c1	4	x	x	x	x	x
CCOc1ccc(NC(=O)COC(=O)CCC(=O)c2cccs2)cc1	3	0	13	10	x	x
CCN(CC)c1ccc(N=CN2CCOCC2)cc1	3	-10	1	3	-2	0
O=[N+]([O-])c1ccc(Cl)c(-c2ccc(/C=N/c3c(-c4ccco4)nc4ccccn34)o2)c1	-2	9	8	6	1	-1
CSc1ccc(C2NN=C(c3ccccc3)S2)cc1 (stereo unspecified)	46*	-5	7	-1	1	0
CN1CCC[C@H]1CCNc1ccc2c(=O)c3ccccc3n(C)c2c1	187*	x	33*	x	x	x
CCc1cc(C(=O)N2CCN(C(=O)c3ccccc3)CC2)sc1C	-2	x	-1	x	x	x
O=C(/C=C/c1ccco1)Nc1ccccn1	0	-5	73*	-4	-3	0
CC1CCCC(NC(=O)CCNC(=O)c2ccccc2Cl)C1C (stereo unspecified)	0	-9	-3	-10	-1	0
CN1/C(=C\C=N\NC(=O)c2ccc(O)cc2)C(C)(C)c2ccccc21	-4	1	40*	-149	-2	1
Cc1ccccc1CC(=O)N1CCC(CCC(=O)NC2CC2)CC1	-3	x	2	x	x	x
CC(=O)Nc1cccc(-c2ccnc3c2CC(C(=O)NCc2ccc(F)c(F)c2)O3)c1 (stereo unspecified)	3	x	2	x	x	x
O=C(NCc1ccc2c(c1)OCO2)C1CCCCC1	-1	-2	-11	-5	-1	4
COc1cc2c(cc1OC)-c1cc(Nc3ccc(C)cc3)nc(=O)n1CC2	-1	4	18	2	2	0
CCCCN(C=O)c1c(CC)nc2ccc(C(=O)NCc3cccs3)cn12	3	x	10	x	x	x
C=CCN1C(=O)C(CC(=O)O)SC1=Nc1ccc(N=Nc2ccccc2)cc1 (stereo unspecified)	-1	6	63*	10	5	-1
COc1cccc(-c2nnc(-c3ccc(C)o3)o2)c1	179*	-9	1	2	3	-1
N#Cc1c(N)n(C2CCCCC2)c2nc3ccccc3nc12	117*	26	14	-6	-88	1
Nc1nnnn1/N=C/c1cc(Br)ccc1O	-2	-1	32*	19	-3	4
Cc1c(C(=O)Nc2ccc3c(c2)OCCO3)sc2ncnc(N3CCCCC3C)c12 (stereo unspecified)	1	91	31*	-33	2	-1
SMILES	Mtb FBA inh	Mtb betalactam	GDH-TPI counter	Rv3671c protease	RecA intein inh	Mtb UGM inh
O=C(/C=C/c1ccco1)NC(=S)Nc1ccccc1N1CCOCC1	-2	-4	46*	0	1	1
N#CCC(=O)Nc1ccc(C(=O)N2CCN(S(=O)(=O)c3ccc4ccccc4c3)CC2)cc1	3	1	6	-108	3	-1
CCN(CC)CCNC(=O)CSc1c2c(nc3cc(Cl)ccc13)CCCC2	-2	1	14	-10	35*	2
COc1ccc(-c2cc(CNC(C)=O)on2)cc1	-5	-3	-2	7	1	-3
CCOC(=O)c1nnsc1N	2	-5	-11	1	-2	2
CCOc1ccc(S(=O)(=O)NCCC(=O)N(C)CC(=O)Nc2ccc(N3CCOCC3)cc2)cc1	0	-6	-6	5	-3	0
COc1ccc(/C=C/C(=O)N2CCN(c3ccccn3)CC2)cc1OC	-3	0	39*	-1	-2	-4
CCC(/C=C1\Oc2ccc(OC)cc2N1C)=C\c1sc2ccccc2[n+]1CCCS(=O)(=O)[O-]	-3	x	-4	x	x	x
O=C(COC(=O)Cc1ccc(S(=O)(=O)N2CCOCC2)s1)Nc1ccc(OC(F)F)cc1	2	-3	10	-9	x	1
Cc1ccc(C2=C(O)C(=O)C(c3ccc(C)cc3)=C(O)C2=O)cc1	1	x	8	x	x	x
Cc1ccc2c(c1)c1c(c(=O)n(-c3ccccc3C)c(=O)n1CC(=O)NCC1CCCO1)n2C (stereo unspecified)	+	5	-3	5	-1	0
Cc1cccn2c(=O)c3cc(C(=O)NCCN4CCOCC4)c(=N)n(Cc4ccc(F)cc4)c3nc12	156*	3	7	8	-427	2
COc1ccc(-c2cc(C(=O)Nc3ccc(S(=O)(=O)Nc4onc(C)c4C)cc3)c3ccccc3n2)cc1OC	9	70	42*	-3	-6	1
Cc1cc(C(=O)N/N=C/c2c(C)n(C)c3ccccc23)n[nH]1	0	0	57*	-4	2	2
Cc1cc(OCC(=O)N2CCN(c3ccccc3)CC2)c2c(C)cc(=O)oc2c1	-1	4	12	2	0	1
Cc1ccc(C(=O)N/N=C/c2ccc3c(c2)OCO3)o1	1	3	40*	4	-2	-1
COc1cccc(-c2nnc(Nc3nc4c(F)cccc4s3)o2)c1	134*	96	59*	3	2	1
CCSc1nc2c(c(=O)[nH]1)C(c1ccccn1)C1=C(CC(C)(C)CC1=O)N2 (stereo unspecified)	124*	12	12	1	-4	-4
COc1cccc2cc(-c3nc4ccccc4[nH]3)c(=O)oc12	2	-2	31*	-14	-45	1
CC1=C(/C=C/C(C)=C/C=C/C(C)=C/C(=O)Nc2ccc(O)cc2)C(C)(C)CCC1	-3	100	35*	11	x	2
CCc1ccc(C2=NN(c3ccc(S(N)(=O)=O)cc3)C(c3ccc(F)cc3)C2)cc1 (stereo unspecified)	+	97	11	7	-33	1
CC(=O)O[C@@H]1C[C@H]2C(C)(C)C(=O)C=C[C@]2(C)[C@H]2CC[C@@]3(C)[C@H](c4ccoc4)OC(=O)[C@H]4O[C@]43[C@@]21C	3	80	3	-10	42*	-2
COc1ccc(/C=C2\SC(=S)N(CC(=O)NC3C=CS(=O)(=O)C3)C2=O)cc1 (stereo unspecified)	-1	-6	8	-47	-4	2
COc1ccc(C2c3[nH]c4ccccc4c3CCN2C(=O)Cc2nonc2C)c(F)c1 (stereo unspecified)	-1	16	-5	-4	7	7
